The values that follow come from PMC7819943, “Rice protein-binding microarrays: a tool to detect cis-acting elements near promoter regions in rice”.

Over roughly 68,000 sequences, “fluorescence intensity (a.u.)” has its median near 9,100; the highest 2% begin near 16,000. Many of the other results were omitted from the sample, so the highest values are more common in it than they were.

OsWRKY34, sequence (Q0JBA9 entry or part of it): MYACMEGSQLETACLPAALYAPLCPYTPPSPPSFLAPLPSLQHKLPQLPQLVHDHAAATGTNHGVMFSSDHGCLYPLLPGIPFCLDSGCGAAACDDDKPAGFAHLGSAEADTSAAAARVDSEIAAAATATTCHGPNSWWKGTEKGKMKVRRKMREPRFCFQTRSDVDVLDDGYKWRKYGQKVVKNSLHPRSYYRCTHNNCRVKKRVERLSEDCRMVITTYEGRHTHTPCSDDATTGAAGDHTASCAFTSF

This assay addresses OsWRKY34 (Oryza sativa, UniProt Q0JBA9 1-250). Description: protein-binding microarray (RPBM); PBS, 2% BSA, 51.3 ng/ul salmon testes DNA, 50 uM zinc acetate, 200 nM TF, 25 C, 1 h; high values mean tight binding. Conditions: protein: recombinant; tags: N-terminal polyhistidine and DsRed monomer fusion (pET32a); label: CyDye5-dUTP incorporated in the synthesized complementary strand; 3' TTTTT single-stranded linker to array surface; dsDNA, one strand shown. In short, it runs like this:
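Transcription factors were each fused at the N-terminus to a polyhistidine tag plus DsRed and expressed in E. coli BL21-CodonPlus before Ni–NTA purification. Binding to a double-stranded custom Agilent array was carried out with 200 nM protein at 25 °C for 1 h in PBS, 2% BSA, salmon testes DNA and 50 µM zinc acetate. The binding signal is per-feature fluorescence intensity, in arbitrary units, on an Axon 4000B scanner.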
Turning to “ATGATACTAGCGGAGCTCACTACTTACTATTAGTCAATGTCGGAGTCACCTAGTGCAG”, the binding signal was 8330 fluorescence intensity (a.u.).
Next, “CTGAGTTCTGTATTGGATCAGCTTCATGTTATCGGCATCACGGAGTCACCTAGTGCAG”: 8450 fluorescence intensity (a.u.); “GAAGTGATGAATATATTAAACTGGTTTGGCTATTATTTCCCGGAGTCACCTAGTGCAG”: 8360 fluorescence intensity (a.u.); “GGAGATACGGCGAGGGGAGGGGACGGAGGGGCGGGGTGCGCGGAGTCACCTAGTGCAG”: 24700 fluorescence intensity (a.u.).
Next, “CAATTTGGCATTTGGCATTTGCTAGTCTATAGTAGCAAATCGGAGTCACCTAGTGCAG”: 8130 fluorescence intensity (a.u.).
Next, “TGACGCCGTTGACTTTTTCTTACATGTTTGACCATTCGTCCGGAGTCACCTAGTGCAG”: 36700 fluorescence intensity (a.u.); “GACGTGTTTGGTCTTCGGTTCGGTGGGTCTCAAGTTCTGACGGAGTCACCTAGTGCAG”: 19400 fluorescence intensity (a.u.); “GCCCCGAGCGGGCCGAGCTCCCATCGTCTCATCGCCCCAACGGAGTCACCTAGTGCAG”: 11600 fluorescence intensity (a.u.).
Turning to “TGGCCGGAGCTAGGGTGGGTGGGTGGTTGGCCGCACCACCCGGAGTCACCTAGTGCAG”, the binding signal was 8250 fluorescence intensity (a.u.).
Regarding “ATGCTTGCCTTCTTCTTATTCTCCTTCCCTATGGTCTTCTCGGAGTCACCTAGTGCAG”, the binding signal is 8770 fluorescence intensity (a.u.).
Consider “CCGTATTTTAATGTATATGACACCGTTGACTTTTTGACCACGGAGTCACCTAGTGCAG”, for which the binding signal is 40800 fluorescence intensity (a.u.).
As to “ATATTCTCATTTTCAGTCTGTTGCACTAATTTTGCTATTTCGGAGTCACCTAGTGCAG”, the binding signal was 12800 fluorescence intensity (a.u.).
Next, “GCTCACCTAACCCATTCACGTGGCGCCAAACCCTCAGGGGCGGAGTCACCTAGTGCAG”: 8250 fluorescence intensity (a.u.).
Next, “ACGTGTTTGACCATTCGTTTTATTCAAATCATTTAAGTAACGGAGTCACCTAGTGCAG”: 9230 fluorescence intensity (a.u.); “AATCTCCATCTTCTTGCTCGTACAACGTAAATACTCGTCTCGGAGTCACCTAGTGCAG”: 8830 fluorescence intensity (a.u.).
“GATCCAAGAGTGGAGAAGGAGAGGGGTGGGGAGCCGGCGACGGAGTCACCTAGTGCAG”: the binding signal is 9460 fluorescence intensity (a.u.).
Next, “AAGCTCCGATCCACAGCGCACCTCGAGCCCTACCTCCGATCGGAGTCACCTAGTGCAG”: 8940 fluorescence intensity (a.u.).
Next, “AAAATAGGCCAATAGGGTGTTGAGAGAAAAGGAGATATATCGGAGTCACCTAGTGCAG”: 17500 fluorescence intensity (a.u.).
“TGTCTACATACGCTCAATCCATTATTCCCCTATTACATCACGGAGTCACCTAGTGCAG”: the binding signal is 9500 fluorescence intensity (a.u.).
Take “TGGCGGATTGATCTGGAGGTGGGCTTGTTGGGGTTGCTGTCGGAGTCACCTAGTGCAG”: the binding signal was 18200 fluorescence intensity (a.u.).
In the case of “TTTCGGCCCACATTCCTATCCGTTTTTGCTCGGGTGGGCTCGGAGTCACCTAGTGCAG”, the binding signal is 10900 fluorescence intensity (a.u.).
In the case of “GCAGCTCTACTGTTTTCCGCTTCCATCTTCTTCCTTTCTTCGGAGTCACCTAGTGCAG”, the binding signal was 16700 fluorescence intensity (a.u.).
For the sequence “TTTCATGTTCGTGAAAATTATACATTTTATATGCGCCTTTCGGAGTCACCTAGTGCAG”, the binding signal was 8720 fluorescence intensity (a.u.).
Next, “GAAGCCATATCATCTTAATTGTTTTTAGCTCTTCTCTCATCGGAGTCACCTAGTGCAG”: 10300 fluorescence intensity (a.u.); “AAAATTTTTCTATTCAATTCTTTTCGTTTTTGGACCTCTCCGGAGTCACCTAGTGCAG”: 8660 fluorescence intensity (a.u.); “CCCTAAACAGGTCAACCTCAGGTGTTGACTAGAGTACTAGCGGAGTCACCTAGTGCAG”: 8290 fluorescence intensity (a.u.).
Next, “GTGTGTAGTGGTGTTTGTGCGCGGCCTCTAATATCATGTACGGAGTCACCTAGTGCAG”: 11600 fluorescence intensity (a.u.); “GATTCATACAATTGTATGGTGTTAACATGGCGATTTTTTGCGGAGTCACCTAGTGCAG”: 9120 fluorescence intensity (a.u.); “CCGCTACAACACTCAACACCATACCACATGTCATCTCCGTCGGAGTCACCTAGTGCAG”: 8060 fluorescence intensity (a.u.).
Next, “CTTCTGTCACGTACGCCCGTCCCTCATATGGCCAATCGCGCGGAGTCACCTAGTGCAG”: 13400 fluorescence intensity (a.u.).
As for “CACTTACACTTTCATTTTCGCTTCATGTAAAATAGTCAACCGGAGTCACCTAGTGCAG”, the binding signal was 8980 fluorescence intensity (a.u.).
Next, “AGATGCCTCGTGCTAGGTTTGATTGGTTGGTTGGTTGGTACGGAGTCACCTAGTGCAG”: 19400 fluorescence intensity (a.u.); “GTTGGTGGTGGTGGTGGAGGAGGCGGTGGTGGGATCGATGCGGAGTCACCTAGTGCAG”: 23900 fluorescence intensity (a.u.).
Next, “CGGGAGAGGGAGGTGATGATGGGGCGGCGGAGGATTGGAGCGGAGTCACCTAGTGCAG”: 8130 fluorescence intensity (a.u.); “TCGCTAGGAGTGGTGGTGGTGGTGGGAGGAGGAGGCGATGCGGAGTCACCTAGTGCAG”: 13000 fluorescence intensity (a.u.); “GGGGATCAGGAGGGATGGGGATTGGGGAGACGAGTGGATGCGGAGTCACCTAGTGCAG”: 8330 fluorescence intensity (a.u.).
For “AGGGACAGGGTTGGTGAAGTGGCTTCCATGCGGCGGCCACCGGAGTCACCTAGTGCAG”, the binding signal was 8150 fluorescence intensity (a.u.).
As for “ATGCGGCGGTGGCGGGAGGGAGGGACAGGGTTGGTGAAGTCGGAGTCACCTAGTGCAG”, the binding signal was 17400 fluorescence intensity (a.u.).
On to “ATAGGTAGATTGTTGGTGATGCTCTAAGGGTGGGTTTTGACGGAGTCACCTAGTGCAG”, for which the binding signal was 13400 fluorescence intensity (a.u.).
Next, “TCGATTGGGGATTGGGGATTGGGGATCAGGAGGGATGGGGCGGAGTCACCTAGTGCAG”: 20900 fluorescence intensity (a.u.); “GGCGGAGGGAGGGAGGGGAAGTCGGTGGTGAGGTGGCGTGCGGAGTCACCTAGTGCAG”: 12900 fluorescence intensity (a.u.).
Next, “AGGAGGAGGAGGAGGAGGAGGAGGAGGCGGTGGGAGGGATCGGAGTCACCTAGTGCAG”: 14800 fluorescence intensity (a.u.).
Next, “GTTGCTGTTTTTGATGGTCGTTGAGACAGATAGTTTGGTACGGAGTCACCTAGTGCAG”: 8360 fluorescence intensity (a.u.).
